PubChem BioAssay AID540256 (National Center for Advancing Translational Sciences (NCATS), 2011)
Hit rate of the full screen: of about 300,000 compounds, about 3,700 (1.2%) were called active. Inconclusive results (about 20%) are left out. The sample as a whole holds a higher share of actives than the screen did. Values without a mark were called inactive. Calls follow the shape of the full dose curve; tested in HEK293 cells.

Assay: qHTS for Inhibitors of binding or entry into cells for Lassa Virus; also: nearly all actives have a fitted effect of over 50% in size
Details: Lassa virus pseudotype entry inhibition, cell reporter; series mostly up to 37.9 µM; activity change, negative = inhibition: at the top concentration
% is scaled to controls: 0 for no effect and ±100 for the full control effect; potency is read from the fitted curve at half-maximal effect.

Q: For `COc1ccc(CS(=O)/C(Cl)=C(/Cl)C(=O)Nc2ccc(OC)nc2)cc1` (stereo unspecified), which Potency is on record?
A: 3.98 µM (active)

Q: For `CCOc1ccc(C(=O)Nc2cc(OC)ccc2OC)cc1`, which “activity change, negative = inhibition” value is on record?
A: 20.4%

Q: Which “activity change, negative = inhibition” value does the source give for `COc1cccc(NC(=O)c2ccc3c(SCC(=O)O)c4c(nc3c2)CCCC4)c1` here?
A: 17.5% [at 46.1 µM]

Q: Which Potency does the source give for `Cn1c(SCC(=O)N2CCCc3ccccc32)nc2ccccc2c1=O` here?
A: 12.6 µM (active)

Q: Which “activity change, negative = inhibition” value does the source give for `CCOc1ccc(-n2c(O)c(/C=N/Nc3nnc(C)c(=O)[nH]3)c3ccccc3c2=O)cc1` here?
A: -1.29%

Q: For `CCn1c(=S)[nH]c2cc(S(=O)(=O)N3CCOCC3)ccc21`, which “activity change, negative = inhibition” value is on record?
A: 17%

Q: With `COc1cccc(-c2n[nH]c3c2C(c2cccc(O)c2)N(C)C3=O)c1` (stereo unspecified) as the compound, how does the “activity change, negative = inhibition” value read?
A: -0.126% [at 46.1 µM]

Q: For `Cc1ccc(OC(=O)c2cc3ccccc3o2)cc1`, which “activity change, negative = inhibition” value is on record?
A: -5.21%

Q: For `CC(C)(CNC(=O)Cc1ccc(Cl)cc1Cl)N1CCOCC1`, which “activity change, negative = inhibition” value is on record?
A: 12.5% [at 46.1 µM]

Q: Which “activity change, negative = inhibition” value does the source give for `CCOC(=O)C1CCN(C(=O)C2CCCN(S(=O)(=O)c3ccc(OC)c(Cl)c3)C2)CC1` (stereo unspecified) here?
A: -4.15%

Q: Which “activity change, negative = inhibition” value does the source give for `CC1C(=O)N(Cc2cn(Cc3ccco3)nn2)CCS(=O)(=O)N1Cc1ccc(-c2cccc(CO)c2)cc1` (stereo unspecified) here?
A: 11.4% [at 46.1 µM]

Q: For `CCC1(C)Cc2c(sc3nc(SC)[nH]c(=O)c23)CO1` (stereo unspecified), which “activity change, negative = inhibition” value is on record?
A: 17.9%

Q: Which “activity change, negative = inhibition” value does the source give for `CC(=O)c1cccc(OCC(=O)OCC(=O)Nc2cc(S(=O)(=O)N3CCCCC3)ccc2C)c1` here?
A: -1.54%

Q: Which “activity change, negative = inhibition” value does the source give for `NC(=O)c1nsc(C(=O)N(CCCN2CCOCC2)C(C(=O)NC2CCCCC2)c2ccc(Cl)cc2)c1N` (stereo unspecified) here?
A: -6.35% [at 46.1 µM]

Q: Which “activity change, negative = inhibition” value does the source give for `CCN(CC)c1ccc(/C=N/Nc2nc(C)cc(=O)[nH]2)cc1` here?
A: -18.2%

Q: Which “activity change, negative = inhibition” value does the source give for `NC(=S)NN=C1CCCC(C(F)(F)F)C1` (stereo unspecified) here?
A: 8.5%

Q: For `Cc1ccc(C(=O)NC2CCC2)cc1-c1ccc(C(=O)NCC2CC2)cc1`, which Potency is on record?
A: 11.2 µM (active)

Q: For `C=CCNC(=O)c1ccc(C)c(Br)c1`, which “activity change, negative = inhibition” value is on record?
A: -4.34%

Q: With `CC(C)c1ccc(S(=O)(=O)N2CCN(C(=O)CN3C(=O)NC(C)(c4ccccc4)C3=O)CC2)cc1` (stereo unspecified) as the compound, how does the “activity change, negative = inhibition” value read?
A: -6.41%

Q: For `CCOc1ccc(N(Cc2ccccc2)C(=O)c2nc(S(C)(=O)=O)ncc2Cl)cc1`, which Potency is on record?
A: 2.51 µM (active)

Q: With `O=C1/C(=C\c2ccc([N+](=O)[O-])cc2)CS(=O)(=O)C/C1=C/c1ccc([N+](=O)[O-])cc1` as the compound, how does the Potency read?
A: 3.55 µM (active)

Q: With `COc1ccc(-c2nc(-c3ccccc3)no2)c(OC)c1` as the compound, how does the Potency read?
A: 1.64 µM (active)

Q: With `CC(=O)OC1CCC2(C)C(=CCC3C4CC(=O)N(O)C(=O)C4(C)CCC32)C1` (stereo unspecified) as the compound, how does the “activity change, negative = inhibition” value read?
A: 0% [at 46.1 µM]

Q: With `COc1cc(N)c(Cl)cc1C(=O)OCC(=O)c1ccc2c(c1)NC(=O)CO2` as the compound, how does the “activity change, negative = inhibition” value read?
A: 18.6%

Q: Which “activity change, negative = inhibition” value does the source give for `O=C(Nc1ccc(NC(=O)c2ccccc2F)cc1)c1ccccc1F` here?
A: -13%

Q: For `Cc1ccc2oc(=O)c3cnn(CC(=O)N4CCN(c5cccc(Cl)c5)CC4)c3c2c1`, which “activity change, negative = inhibition” value is on record?
A: -7.95% [at 46.1 µM]

Q: For `O=C(c1cc(C(=O)N2CCN(c3ccc(F)cc3)CC2)cc([N+](=O)[O-])c1)N1CCN(c2ccc(F)cc2)CC1`, which “activity change, negative = inhibition” value is on record?
A: -26.7%

Q: For `O=C(CCCn1c(=O)c2cccn2c2cccnc21)NCc1ccc(F)cc1`, which “activity change, negative = inhibition” value is on record?
A: 16.8% [at 46.1 µM]

Q: With `CCOc1ccccc1NC(=S)C(=C([O-])c1ccc2c(c1)OCCO2)[n+]1ccc(CC)cc1` as the compound, how does the “activity change, negative = inhibition” value read?
A: 7.85% [at 46.1 µM]

Q: With `COCCNc1cc(-c2ccccc2)nc2cc(-c3cccc(F)c3)nn12` as the compound, how does the “activity change, negative = inhibition” value read?
A: -7.91% [at 46.1 µM]

Q: Which “activity change, negative = inhibition” value does the source give for `Cc1ccc(S(=O)(=O)N(CC(=O)Nc2cccc([N+](=O)[O-])c2)Cc2ccc(Cl)cc2)cc1` here?
A: -10.6%

Q: With `O=C(O)C1C2C=CC(O2)C1C(=O)Nc1ccccn1` (stereo unspecified) as the compound, how does the “activity change, negative = inhibition” value read?
A: 10.9% [at 46.1 µM]

Q: Which “activity change, negative = inhibition” value does the source give for `COc1ccc(CCNC(=O)C(Sc2ccccn2)c2ccccc2)cc1OC` (stereo unspecified) here?
A: -5.66%

Q: Which Potency does the source give for `CCCOc1ccc(C(=O)NCCc2ccccc2)cc1` here?
A: 2.51 µM (active)

Q: Which “activity change, negative = inhibition” value does the source give for `CCc1nn(CCCC(=O)Nc2ccc(C)c(C)c2)c(=O)c2cc3occc3n12` here?
A: -0.66% [at 46.1 µM]

Q: With `CC(C)c1nc2sc3c(c2c(=O)n1N)CC(C)(C)OC3` as the compound, how does the “activity change, negative = inhibition” value read?
A: 4.95% [at 46.1 µM]

Q: For `Cc1cc(C(=O)COc2ccccc2[N+](=O)[O-])c(C)n1-c1cccc(S(=O)(=O)N2CCOCC2)c1`, which Potency is on record?
A: 6.31 µM (active)

Q: For `COc1cccc(-c2nc(S(=O)(=O)c3ccc(C)cc3)c(NCc3ccccc3)o2)c1`, which Potency is on record?
A: 10 µM (active)

Q: For `O=C(COc1ccc2oc3c(c2c1)CCCC3)Nc1ccccn1`, which “activity change, negative = inhibition” value is on record?
A: -23.4%

Q: For `CCCN(CCC)c1nc2c(C)cccn2c(=O)c1/C=C1/SC(=S)N(Cc2ccco2)C1=O`, which “activity change, negative = inhibition” value is on record?
A: -2.89% [at 46.1 µM]

Q: With `COc1ccc(CCNS(=O)(=O)c2cc(-c3cc(C)no3)ccc2C)cc1OC` as the compound, how does the “activity change, negative = inhibition” value read?
A: -8% [at 46.1 µM]

Q: Which Potency does the source give for `CN(C)CCCN(C(=O)c1ccc(S(=O)(=O)N2CCCCCC2)cc1)c1nc2cc3c(cc2s1)OCCO3` here?
A: 14.1 µM (active)

Q: Which “activity change, negative = inhibition” value does the source give for `CCNC(=S)N1CCN(S(=O)(=O)c2ccc(Cl)s2)CC1` here?
A: -8.37%

Q: With `CCC(=O)c1ccc(OC(=O)/C=C/c2cc(OC)c(OC)c(OC)c2)cc1` as the compound, how does the “activity change, negative = inhibition” value read?
A: 18.5% [at 46.1 µM]

Q: With `COC(=O)c1sccc1NC(=O)CC1C(=O)NCCN1C(=O)Nc1ccc(F)cc1F` (stereo unspecified) as the compound, how does the “activity change, negative = inhibition” value read?
A: 8.52% [at 46.1 µM]

Q: With `CC(C)CN1CC(C)C(=O)N(c2ccccc2)C1=S` (stereo unspecified) as the compound, how does the “activity change, negative = inhibition” value read?
A: 16.6% [at 46.1 µM]

Q: With `N/C(=N\OC(=O)Nc1ccc(Cl)c(Cl)c1)c1ncc(C(F)(F)F)cc1Cl` as the compound, how does the “activity change, negative = inhibition” value read?
A: -1.23%

Q: With `O=C(NCCc1ccc(Cl)cc1)c1ccc2c(c1)N(Cc1ccc(F)cc1)C(=O)CS2` as the compound, how does the “activity change, negative = inhibition” value read?
A: 0.26% [at 46.1 µM]

Q: Which “activity change, negative = inhibition” value does the source give for `CC1(C(=O)N/N=C/c2cc3c(cc2Br)OCO3)CC1(Br)Br` (stereo unspecified) here?
A: -0.778%

Q: For `Cc1c(C)n(Cc2ccc(Cl)cc2)c2ccc(C(=O)NCCc3ccc(S(N)(=O)=O)cc3)cc12`, which “activity change, negative = inhibition” value is on record?
A: -15% [at 46.1 µM]

Q: With `C/C(=N\NC(=S)Nc1ccc(C)cc1)c1cc2ccccc2o1` as the compound, how does the Potency read?
A: 6.51 µM (active)
